D2 ag-1 = D2 dopamine receptor (human) agonism. P14416. HEK293 T-REx D2 cells, calcium flux agonist mode. activation, % at 2 µM. hit rate 0.53% among 340,000;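 active = activation over 3 SD above normal in the single-dose calcium agonist read, cut at about 30% in these data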; also: 0% is about no effect
Target sequence (P14416 whole entry, looked up): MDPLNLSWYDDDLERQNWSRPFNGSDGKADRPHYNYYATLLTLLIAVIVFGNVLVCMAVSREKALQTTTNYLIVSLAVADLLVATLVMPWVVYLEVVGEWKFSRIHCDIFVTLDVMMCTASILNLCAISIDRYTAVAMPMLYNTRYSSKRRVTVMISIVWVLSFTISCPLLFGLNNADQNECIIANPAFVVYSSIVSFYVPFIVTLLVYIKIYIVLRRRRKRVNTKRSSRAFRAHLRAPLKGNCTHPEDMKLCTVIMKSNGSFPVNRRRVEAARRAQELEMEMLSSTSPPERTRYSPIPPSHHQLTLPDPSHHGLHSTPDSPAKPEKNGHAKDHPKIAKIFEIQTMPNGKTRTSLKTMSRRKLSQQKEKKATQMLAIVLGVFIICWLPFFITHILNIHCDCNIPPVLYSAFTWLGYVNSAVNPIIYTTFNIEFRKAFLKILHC
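HEK293 Trex D2 cells, tetracycline-induced, o/n 30 C 5% CO2; no-wash Ca dye, RT 30–90 min; 10-cycle baseline, 23 nl cpd added, kinetic Ca read 180 s; agonist hits = positive Ca response.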
D2 ag-2 = human D2 receptor agonism in beta-arrestin assay. hit rate 0.084% among 360,000. DiscoveRx PathHunter D2 beta-arrestin, luminescence, 90 min; 100% = 57 uM dopamine signal. P14416. activation, % (concentration not given with the values); in the data active = activation above about 40%; inconclusive = between about 15% and that limit
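DiscoveRx PathHunter D2 beta-arrestin cells (2,100/well) attached overnight, then compound-stimulated 90 min at 37 C in HBSS/10 mM HEPES/0.1% Tween-20 buffer; beta-galactosidase complementation read by luminescence after 1 h at ambient temperature. Dopamine 57 uM final (EC100) as control.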
D2 PAM-1 = human D2 receptor positive allosteric modulation | hit rate 0.23% among 360,000 | DiscoveRx D2 beta-arrestin cells, luminescence, 90 min; 100% = 57 uM dopamine signal | potentiation, % (concentration not given with the values) | P14416; in the data active = potentiation above about 50%; inconclusive = mostly about 30% to 49%
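PathHunter beta-arrestin assay in DiscoveRx D2 cells. Compounds were added with an EC20 of dopamine (50 nM final) for 90 min at 37 deg C. Luminescence was read 1 h after detection reagent, with 57 uM dopamine as the EC100 control.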
D2 PAM-2 = positive allosteric modulators of human D2 dopamine receptor | hit rate 0.34% among 340,000 | P14416 | HEK293 T-REx D2, calcium flux, EC20 dopamine potentiation | potentiation, % at 10 µM;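 active = potentiation over 3 SD above the plate norm, cut at about 30% in these data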; also: 0% is about no effect
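Primary screen. Calcium kinetics in induced HEK293 T-REx D2 cells: compound pre-addition 180 s, EC20 dopamine, 180 s more.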
D2 antag = antagonizes the human D2 dopamine receptor; P14416; HEK293 TREx D2 cells, calcium flux, dopamine EC80; inhibition, % at 10 µM; hit rate 2% among 340,000; AID 485344; in the data active = inhibition above about 30%; inactive = below that, where a call was filed; also: 0% is about no effect
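Tetracycline-induced HEK293 TREx cells expressing D2 receptor forced-coupled to calcium signalling, loaded with no-wash calcium dye. Compounds added and calcium flux read 180 s, then dopamine added at EC80 and read a further 180 s.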
* marks the source's active call; other numbers are inactive results; ? = inconclusive; . = no result shown; ! = a repeat was not active. Rows were chosen to be rich in hits. Some 2.4% of all compounds tested hit in one or more screens of this group.

SMILES | D2 ag-1 | D2 ag-2 | D2 PAM-1 | D2 PAM-2 | D2 antag
CC1(c2ccc3noc(-c4ccc(F)cc4)c3c2)OCCO1 | 1 | ? | 60* | -6 | -8
COc1ccc(/C(C)=N/NC(=O)c2nnn(-c3nonc3N)c2-c2ccccc2)cc1 | 31* | -1 | -5 | 17 | 6
Cc1ccc(S(=O)(=O)N(C)/N=C/c2ccc(C(=O)O)cc2)cc1 | 0 | -4 | 2 | -3 | 30*
COc1cc(C)nc(N2CCCC(C(=O)Nc3cc(Cl)ccc3OC)C2)n1 (stereo not given) | 1 | 1 | -1 | 81* | 7
COc1ccc(CCNC(=O)CS(=O)(=O)Cc2nc(-c3cccc(Cl)c3)oc2C)cc1OC | 1 | . | . | -4 | .
Cc1ccc(C(=O)NC(=S)N2CCN(c3ccc([N+](=O)[O-])cc3)CC2)cc1 | 0 | 3 | -16 | 6 | 7
Cc1cc(C(=O)NNC(=S)NC(C)c2ccccc2)c2ccccc2n1 (stereo not given) | -1 | -13 | -41 | 5 | 45*
CC(C)(C)NC(=O)NC(=O)COC(=O)CCCc1c[nH]c2ccccc12 | 0 | -1 | 0 | 17 | 70*
COCCNC(=O)COc1cc(=O)n(C)c2ccccc12 | 0 | 1 | 1 | 2 | -18
COc1ccc(C2(c3ccc(OC)cc3)NC(=O)N(CC(=O)NC(C)C)C2=O)cc1 | 1 | -2 | -5 | 2 | -14
COc1cccc(N2CCN(CC(=O)Nc3ccc(-n4cnnn4)cc3)CC2)c1 | 2 | 5 | -1 | -4 | 9
COc1ccc(CNC(=O)Nc2cc(C)ccc2C)cc1 | 1 | -5 | -8 | -8 | 5
COc1cccc(-c2nnc(SCC(=O)N(C(C)C)C(C)C)o2)c1 | 0 | -2 | -11 | 31* | -1
Cc1cc(C(=O)N2CCN(C/C=C/c3ccccc3)CC2)no1 | 1 | 0 | -9 | 1 | 6
CN(CC1CCOCC1)C(=O)c1ccc2nc(Cc3cccc(Cl)c3)oc2c1 | . | 3 | 12 | 11 | .
CCc1ccc2c(c1)NC(=O)C2(C)Cc1ccccc1Cl (stereo not given) | . | 1 | -3 | . | .
COC(=O)CSc1nc2ccccn2c(=O)c1C=O | 1 | -1 | -3 | -8 | -5
COc1ccc(C(=S)N2CCCC2)cc1 | 0 | 0 | -7 | 43* | -27
COc1ccc(NC(=O)c2ccc3c(c2)nnn3C2CCCC2)cc1Cl | 0 | . | . | -1 | .
COc1cc(OC)cc(C(=O)N2CCN(c3ccccn3)CC2)c1 | -1 | 5 | 1 | 3 | -4
Cc1ccc(CNC(=O)C(=O)NCC(c2cccs2)S(=O)(=O)c2ccc(C)cc2)cc1 (stereo not given) | 1 | . | . | 11 | .
Cc1ccc2nc(N3C(=O)C(O)=C(C(=O)c4ccc(C)o4)C3c3ccco3)sc2c1 (stereo not given) | 0 | 7 | -4 | 17 | 31*
Cc1nc2nncn2c(Nc2ccccc2)c1C | 1 | . | . | -2 | .
Cc1cc2nc3c(=O)n(C4CCCCC4)c(=O)[nH]c3nc2cc1N | 61* | 5 | 9 | -4 | -28
Cc1ccc(NC(=O)CN2C(=O)COc3ccc(S(=O)(=O)N4CCOCC4)cc32)c(Cl)c1 | 0 | . | . | 2 | .
SMILES | D2 ag-1 | D2 ag-2 | D2 PAM-1 | D2 PAM-2 | D2 antag
CCCn1c(SCC(=O)NC2CC2)nnc1-c1ccccn1 | 0 | -1 | -3 | 26 | -2
CC1CN(Cc2csc(-c3ccc(Cl)cc3)n2)CC(C)O1 (stereo not given) | -2 | -2 | -16 | -23 | 37*
CN(CCCC(=O)O)c1ccc(N=Nc2ccc([N+](=O)[O-])cc2)cc1 | . | -14 | -5 | . | .
CN(C)C(CNC(=O)c1ccc(-c2ccccc2)cc1)c1ccccc1 (stereo not given) | 0 | 0 | -19 | 0 | 31*
COc1ccc(C(=O)/C=C/Nc2ccc([N+](=O)[O-])cc2C)c(OC)c1 | -1 | -3 | -6 | 1 | -9
N#Cc1c(Sc2ncc(C(F)(F)F)cc2Cl)nsc1C/C=N\OCc1c(F)cccc1Cl | 1 | 2 | 58* | 2 | -4
COc1cccc(NS(=O)(=O)c2ccc(Br)s2)c1 | 0 | 0 | -8 | 8 | 34*
COc1ccc(CCNC(=O)CCn2cccc2)cc1OC | 0 | 1 | -7 | -9 | 1
Nc1nc2ccc(C(=O)N3CCCCC3)cc2s1 | 0 | 1 | -2 | 0 | 51*
COc1ccc(S(=O)(=O)N(C)C[C@H]2Oc3c(NC(=O)Cc4ccccc4)cccc3C(=O)N([C@H](C)CO)C[C@@H]2C)cc1 | . | -6 | -9 | . | .
O=C(O)c1cc(S(=O)(=O)Nc2cccc3ccccc23)c(Cl)cc1Cl | -1 | 3 | 6 | 20 | 1
O=C(O)CCc1nn2c3ccccc3n(Cc3ccccc3F)c2nc1=O | 0 | -1 | 4 | -4 | -5
CC(C)CN(C(=O)c1cccc(S(=O)(=O)N2CCN(c3ccc(F)cc3)CC2)c1)C1CCS(=O)(=O)C1 (stereo not given) | 0 | -4 | -21 | -8 | 35*
CCCCn1c(=O)c(C(=O)OCC)c(O)c2ccccc21 | 1 | 0 | 12 | 8 | 38*
CCOC(=O)c1ccc2c(c1)N(C)C(=O)c1ccccc1S2 | 1 | -2 | -3 | -1 | -2
O=C(O)CC(NC(=O)c1ccco1)c1ccco1 (stereo not given) | 1 | -3 | 5 | -1 | -3
CCN(C(=O)CSc1nc2ccc(O)cc2c(=O)n1-c1ccc(OC)c(OC)c1)C1CCS(=O)(=O)C1 (stereo not given) | -1 | -1 | -70 | 9 | 43*
O=C(/C=C/c1ccc(Cl)cc1)NC(=S)Nc1ccc(CN2CCOCC2)cc1 | 35* | 1 | -21 | -22 | 0
CCOc1ccc(-c2nnc(NC(=O)Cc3ccc(OC)cc3)o2)cc1 | 0 | -4 | -7 | -8 | 35*
O=C(CN1C(=O)COc2ccc(S(=O)(=O)N3CCCC3)cc21)N1CCCC1 | 0 | -3 | -6 | 1 | -7
COc1ccc(-n2c(=S)[nH]c3sc(-c4ccccc4)cc3c2=O)c(OC)c1 | 0 | -4 | -8 | -4 | 23
COc1ccc(CCN(C)C(=O)CCNS(=O)(=O)c2ccccc2C(F)(F)F)cc1OC | 0 | -1 | 6 | 7 | 35*
Nc1ccccc1SCc1ccccc1 | 0 | -7 | -11 | -5 | 31*
O=C(CCN1C(=O)c2ccc([N+](=O)[O-])cc2C1=O)Nc1ccc(O)cc1C(=O)O | -2 | ? | 61* | 17 | -2
N/C(Cc1ccc([N+](=O)[O-])cc1)=N\OC(=O)c1ccccc1F | 1 | ? | 153* | 10 | -9
O=C1c2cccc3cccc(c23)C(=O)N1c1ccc(O)cc1 | 0 | 3 | -1 | -2 | 4
